From PubChem BioAssay (Tox21)
Unmarked numbers belong to inactive results. Inconclusive results are not listed. A call without a number means that no potency is given here. Calls of active or inactive are those of the source. Unless noted, calls follow the shape of the dose curve; as a rule, active = well fitted curve in the direction sought with a large enough effect in the repeat runs; inconclusive = weak or mixed curves; inactive = no such curve, though single readings can be large; an effect the other way counts as inactive or inconclusive.

Tests used:
[1] = qHTS assay to identify small molecule antagonists of the sonic hedgehog signaling (Shh) pathway (AID 1259369; calls by dose curve; also: nearly all actives have a fitted effect of over 45% in size)
Outline: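 3T3Gli1-Luc, conditioned-medium-stimulated, 24hr cpd, 37C/5% CO2; Gli1-driven firefly Luc luminescence after 30min RT with luciferase reagent. Cells plated 4hr before cpd.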

[2] = qHTS assay to identify small molecule agonists of the androgen receptor (AR) signaling pathway in the presence of an antagonist - cell viability counter screen (AID 1259379);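 also: MDA-kb2 human breast cancer cells carrying an MMTV luciferase reporter; series mostly up to about 92 µM; nearly all actives have a fitted effect of over 25% in size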
Outline: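 Cells: MDA-kb2 (MMTV-luc, AR and GR elements), 3,000/well, 5 hr settle. Added: nilutamide 3.0uM final, then compounds (15 conc.). Incubation: 16 hr, 37C, no CO2. Read-out: CellTiter-Fluor, 1 hr, fluorescence.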

[3] = qHTS assay to identify small molecule agonists of the estrogen receptor beta (ER-beta) signaling pathway - cell viability counter screen (AID 1259380); also: nearly all actives have a fitted effect of over 30% in size
Outline: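 HEK293T ER-beta-UAS-bla; 2% CS-FBS; 6 hr pre-plate, 16 hr cpd at 37C/5% CO2; LiveBLAzer read first, then CellTiter-Glo 30 min RT, luminescence.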

[4] = qHTS assay to identify small molecule antagonists of the estrogen receptor beta (ER-beta) signaling pathway - cell viability counter screen (AID 1259382);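 also: HEK293T cells carrying ER-beta-UAS-bla reporter stimulated with estradiol; series mostly up to about 92 µM; nearly all actives have a fitted effect of over 55% in size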
Outline: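 Cells: ER-beta-UAS-bla HEK293T, 2,000/well, 2% CS-FBS, 6 hr settle. Cpd + E2 (1nM final), 16 hr, 37C/5% CO2. Bla FRET substrate 2 hr RT, then CellTiter-Glo 30 min RT, luminescence.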

[5] = target: Estrogen receptor (Homo sapiens) (UniProt P03372); assay: qHTS assay to identify small molecule agonists of the estrogen receptor alpha (ER-alpha) signaling pathway in the presence of an antagonist (AID 1259383; calls by dose curve; also: top concentration of the series differs between compounds; nearly all actives have a fitted effect of over 15% in size)
Outline: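 VM7Luc4E2, endog. ER-alpha + 4×ERE-luc; charcoal-stripped FBS, phenol red-free, 5 d; 24hr plating; +10.0nM ICI-182,780 (final); cpds 15 conc, 22hr, 37C/5% CO2; ONE-Glo luminescence.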

[6] = qHTS assay to identify small molecule agonists of the estrogen receptor alpha (ER-alpha) signaling pathway in the presence of an antagonist - cell viability counter screen (AID 1259386);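 also: series mostly up to about 92 µM; cells exposed to compounds for 22 h at 37 °C before the viability read; nearly all actives have a fitted effect of over 30% in size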
Outline: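 VM7Luc4E2, stripped-serum pre-culture 5 d; 24hr plating; +ICI-182,780 10.0nM final; cpds 15 conc, 22hr, 37C/5% CO2; CellTiter-Fluor added at 21hr, fluorescence 1hr later.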

[7] = target: Progesterone receptor (Homo sapiens) (UniProt P06401); assay: qHTS assay to identify small molecule agonists of the progesterone receptor (PR) signaling pathway (AID 1346784; calls by dose curve; also: nearly all actives have a fitted effect of over 30% in size; also: potency is read from the fitted curve at half-maximal effect)
Outline: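 PR-UAS-bla HEK 293T cells (beta-lactamase reporter under UAS) in 2% charcoal-stripped FBS, dosed with 23 nL compound after 6 hr, incubated 16hr at 37C. LiveBLAzer B/G FRET substrate added, fluorescence read after 2 hours.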

[8] = qHTS assay to identify small molecule antagonists of the progesterone receptor (PR) signaling pathway - cell viability counter screen (AID 1346798); also: series mostly up to about 92 µM; nearly all actives have a fitted effect of over 50% in size
Outline: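 PR-UAS-bla HEK293T cells, 3,000/well in 2% charcoal-stripped FBS medium, dosed with compounds plus R5020 agonist and incubated 16 h at 37C. Viability then measured in the same wells by CellTiter-Glo luminescence after 30 min at RT.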

[9] = qHTS assay to identify small molecule agonists of the progesterone receptor (PR) signaling pathway - cell viability counter screen (AID 1346799; calls by dose curve; also: nearly all actives have a fitted effect of over 45% in size)
Outline: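 Counter screen in the PR-UAS-bla HEK293T wells (2% charcoal-stripped FBS, 16 h compound exposure at 37 C) after the bla read. CellTiter-Glo added, 30 min at room temperature, luminescence read as cell viability.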

[10] = qHTS assay to identify small molecule antagonists of the TGF-beta/Smad signaling pathway - cell viability counter screen (AID 1346824); also: nearly all actives have a fitted effect of over 50% in size
Outline: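 Cytotoxicity counter-screen run in the same wells as the beta-lactamase Smad reporter read: CellTiter-Glo luminescence after 30 min at room temperature. HEK 293T SBE-bla cells had 5 hr compound exposure at 37 C with TGF-beta1 (0.25 ng/mL stock).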

[11] = qHTS assay to identify small molecule agonists of the TGF-beta/Smad signaling pathway - cell viability counter screen (AID 1346829); also: top concentration of the series differs between compounds; nearly all actives have a fitted effect of over 45% in size
Outline: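 Tox21 qHTS format: SBE-bla HEK 293T cells treated with DMSO-dissolved compounds for 5 hr; CellTiter-Glo luminescence after 30 min at room temperature.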

[12] = qHTS assay to identify small molecule agonists of the TGF-beta/Smad signaling pathway (AID 1346859; active = well fitted activation curve with a large enough effect in the signal ratio in the repeat runs, not every such curve was filed as active; the % refers to the signal ratio; also: series mostly up to about 77 µM)
Outline: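 SBE-bla HEK293T cells plated overnight, then compound exposure for 5 h at 37 C. Beta-lactamase reporter read with LiveBLAzer B/G FRET substrate after 2 h at room temperature, fluorescence at 405 nm excitation, 460/530 nm emission.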

[13] = qHTS assay to identify small molecule agonists or antagonists of the thyroid stimulating hormone receptor (TSHR) signaling pathway - wild type cell line counter screen (AID 1259384; calls by dose curve)
Outline: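 Counter screen in untransfected Hek293: compounds (15-point titration, triplicate) plus phosphodiesterase inhibitor Ro20-1724 added after 18 h plating; 30 min RT. Intracellular cAMP via competitive d2/cryptate immunoassay, 1 h incubation.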

[14] = target: Progesterone receptor (Homo sapiens) (UniProt P06401); assay: qHTS assay to identify small molecule antagonists of the progesterone receptor (PR) signaling pathway (AID 1346795; active = well fitted inhibition curve with a large enough effect in the signal ratio in the repeat runs, not every such curve was filed as active; the % refers to the signal ratio)
Outline: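 PR-UAS-bla HEK293T cells with beta-lactamase reporter under UAS control, in 2% charcoal-stripped FBS, treated with compounds plus 1 nM promegestone (R5020, final) for 16 hr at 37C. Read-out: FRET beta-lactamase substrate fluorescence after 2 hr at room temperature.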

[15] = target: Thyrotropin-releasing hormone receptor (Homo sapiens) (UniProt P34981); assay: qHTS assay to identify small molecule agonists of the thyrotropin-releasing hormone receptor (TRHR) signaling pathway (AID 1346891; calls by dose curve; also: series mostly up to about 58 µM)
Outline: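 HEK293 cells expressing TRHR plated 18 h at 37 C/5% CO2, calcium dye-loaded 2 h at 37 C, then compound added (agonist mode); kinetic calcium fluorescence read 3 min at 1 s intervals; 15 concentrations in triplicate.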

[16] = target: Thyrotropin receptor (Homo sapiens) (UniProt P16473); assay: qHTS assay to identify small molecule antagonists of the thyroid stimulating hormone receptor (TSHR) signaling pathway (AID 1259385; calls by dose curve; also: nearly all actives have a fitted effect of over 20% in size)
Outline: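 Antagonist mode: compound-treated TSHR-expressing HEK293 cells were stimulated with 1.5 ng/mL TSH (final) in presence of Ro20-1724 for 30 min at RT. HTRF cAMP detection after 1 h; each compound tested at 15 concentrations, triplicate.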

[17] = target: Thyrotropin-releasing hormone receptor (Homo sapiens) (UniProt P34981); assay: qHTS assay to identify small molecule antagonists of the thyrotropin-releasing hormone receptor (TRHR) signaling pathway (AID 1346877; active = well fitted inhibition curve with a large enough effect in the repeat runs, not every such curve was filed as active; also: series mostly up to about 51 µM)
Outline: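 Intracellular calcium fluorescence, read kinetically every second over 3 min, reports TRH-evoked signalling in HEK293 cells carrying TRHR. Test compounds were added 5 min ahead of a 1 nM TRH challenge.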

Thyrotropin receptor (Homo sapiens), sequence (P16473 whole entry, looked up): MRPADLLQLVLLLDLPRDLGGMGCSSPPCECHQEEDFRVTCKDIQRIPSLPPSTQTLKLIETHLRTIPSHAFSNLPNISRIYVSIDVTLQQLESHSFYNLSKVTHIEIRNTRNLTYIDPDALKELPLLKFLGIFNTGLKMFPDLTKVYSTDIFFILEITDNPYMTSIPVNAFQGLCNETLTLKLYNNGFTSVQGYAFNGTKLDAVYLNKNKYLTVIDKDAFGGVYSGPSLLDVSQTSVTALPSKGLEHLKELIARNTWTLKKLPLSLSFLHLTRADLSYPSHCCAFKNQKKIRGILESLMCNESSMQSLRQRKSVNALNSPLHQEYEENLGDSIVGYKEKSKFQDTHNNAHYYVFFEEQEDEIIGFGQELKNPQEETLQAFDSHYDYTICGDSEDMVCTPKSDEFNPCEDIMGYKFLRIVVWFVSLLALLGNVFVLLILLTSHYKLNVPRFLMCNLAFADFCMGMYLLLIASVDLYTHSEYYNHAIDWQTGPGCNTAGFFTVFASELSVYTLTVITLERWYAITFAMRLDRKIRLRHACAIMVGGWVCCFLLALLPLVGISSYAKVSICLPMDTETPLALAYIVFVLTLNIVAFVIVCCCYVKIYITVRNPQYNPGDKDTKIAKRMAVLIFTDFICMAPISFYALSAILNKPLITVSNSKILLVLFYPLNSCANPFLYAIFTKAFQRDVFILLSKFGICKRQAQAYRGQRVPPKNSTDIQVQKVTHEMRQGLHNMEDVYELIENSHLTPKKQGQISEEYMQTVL
Thyrotropin-releasing hormone receptor (Homo sapiens), sequence (P34981 whole entry, looked up): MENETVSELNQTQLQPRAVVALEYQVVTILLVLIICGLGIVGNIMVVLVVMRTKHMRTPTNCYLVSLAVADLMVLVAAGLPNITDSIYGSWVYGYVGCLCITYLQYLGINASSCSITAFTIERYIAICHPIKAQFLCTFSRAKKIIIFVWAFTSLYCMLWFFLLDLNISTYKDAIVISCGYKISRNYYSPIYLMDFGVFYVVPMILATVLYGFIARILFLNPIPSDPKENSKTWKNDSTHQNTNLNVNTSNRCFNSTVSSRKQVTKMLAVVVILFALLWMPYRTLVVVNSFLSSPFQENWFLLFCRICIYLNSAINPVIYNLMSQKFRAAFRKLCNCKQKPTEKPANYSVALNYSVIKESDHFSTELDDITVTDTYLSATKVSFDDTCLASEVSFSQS
Estrogen receptor (Homo sapiens), sequence (P03372 whole entry, looked up): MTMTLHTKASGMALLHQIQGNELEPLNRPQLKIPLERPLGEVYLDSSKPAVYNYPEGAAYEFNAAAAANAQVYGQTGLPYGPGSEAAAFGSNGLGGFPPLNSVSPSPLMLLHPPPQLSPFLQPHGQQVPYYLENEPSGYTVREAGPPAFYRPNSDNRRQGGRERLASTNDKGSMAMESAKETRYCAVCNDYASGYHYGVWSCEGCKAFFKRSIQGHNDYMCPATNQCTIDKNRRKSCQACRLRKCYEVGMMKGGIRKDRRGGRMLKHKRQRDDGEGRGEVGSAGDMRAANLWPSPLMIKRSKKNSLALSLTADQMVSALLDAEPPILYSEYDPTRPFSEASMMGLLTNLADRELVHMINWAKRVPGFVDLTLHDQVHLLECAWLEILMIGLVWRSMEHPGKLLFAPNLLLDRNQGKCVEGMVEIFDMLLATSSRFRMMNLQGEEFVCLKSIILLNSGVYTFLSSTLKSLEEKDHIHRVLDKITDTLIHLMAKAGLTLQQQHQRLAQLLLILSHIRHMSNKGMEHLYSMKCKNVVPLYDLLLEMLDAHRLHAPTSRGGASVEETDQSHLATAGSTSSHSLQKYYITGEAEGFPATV
Progesterone receptor (Homo sapiens), sequence (P06401 whole entry, looked up): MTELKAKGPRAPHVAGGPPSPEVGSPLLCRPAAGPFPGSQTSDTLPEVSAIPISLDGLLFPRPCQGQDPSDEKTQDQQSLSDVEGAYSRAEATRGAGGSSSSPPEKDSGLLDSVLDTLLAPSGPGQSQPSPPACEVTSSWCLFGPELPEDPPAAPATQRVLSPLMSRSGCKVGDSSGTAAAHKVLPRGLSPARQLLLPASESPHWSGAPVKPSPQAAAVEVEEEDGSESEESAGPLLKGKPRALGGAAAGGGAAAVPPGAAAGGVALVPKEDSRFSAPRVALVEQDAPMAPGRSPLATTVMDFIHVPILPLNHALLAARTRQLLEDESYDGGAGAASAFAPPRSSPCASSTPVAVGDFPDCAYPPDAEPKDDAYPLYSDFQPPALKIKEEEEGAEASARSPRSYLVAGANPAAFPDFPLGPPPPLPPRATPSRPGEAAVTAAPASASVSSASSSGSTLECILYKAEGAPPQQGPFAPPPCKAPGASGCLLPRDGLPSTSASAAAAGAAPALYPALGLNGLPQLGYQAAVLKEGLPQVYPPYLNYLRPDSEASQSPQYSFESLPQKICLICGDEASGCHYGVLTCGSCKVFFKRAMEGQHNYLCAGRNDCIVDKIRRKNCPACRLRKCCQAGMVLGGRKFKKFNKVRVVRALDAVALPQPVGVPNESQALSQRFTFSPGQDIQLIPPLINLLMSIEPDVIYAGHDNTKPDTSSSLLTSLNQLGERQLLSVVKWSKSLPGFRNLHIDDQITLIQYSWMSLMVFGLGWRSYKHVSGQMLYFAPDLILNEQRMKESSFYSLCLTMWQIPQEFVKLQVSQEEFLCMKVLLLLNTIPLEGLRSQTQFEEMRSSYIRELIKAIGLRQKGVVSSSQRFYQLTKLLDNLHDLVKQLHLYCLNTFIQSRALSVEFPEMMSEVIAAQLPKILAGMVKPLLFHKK

Structure (SMILES)	Potency [1]	Potency [2]	Potency [3]	outcome [4]	outcome [5]	Potency [6]	Potency [7]	Potency [8]	Potency [9]	outcome [10]	outcome [11]	outcome [12]	outcome [13]	Potency [14]	Potency [15]	outcome [16]	outcome [17]
C[N+]1(C)CCCC(OC(=O)C(O)(c2ccccc2)c2ccccc2)C1 (stereo not drawn)	inactive	inactive	inactive	inactive	inactive	inactive	15 µM (active)	inactive	inactive	inactive	inactive	inactive	–	–	–	–	–
CCCCS(=O)(=O)N[C@@H](Cc1ccc(OCCCCC2CCNCC2)cc1)C(=O)O	inactive	inactive	inactive	inactive	inactive	inactive	inactive	–	inactive	inactive	inactive	–	inactive	inactive	inactive	–	–
CC(=O)c1cnccn1	inactive	inactive	inactive	inactive	inactive	inactive	–	inactive	inactive	inactive	inactive	–	inactive	inactive	–	–	–
Cc1ccc(C(=O)Nc2ccc(S(=O)(=O)O)c3cc(S(=O)(=O)O)cc(S(=O)(=O)O)c23)cc1NC(=O)c1cccc(NC(=O)Nc2cccc(C(=O)Nc3cc(C(=O)Nc4ccc(S(=O)(=O)O)c5cc(S(=O)(=O)O)cc(S(=O)(=O)O)c45)ccc3C)c2)c1	inactive	inactive	–	inactive	inactive	inactive	inactive	inactive	–	–	inactive	inactive	inactive	inactive	–	inactive	inactive
CO[C@@]1(NC(=O)CSC[C@@H](N)C(=O)O)C(=O)N2C(C(=O)O)=C(CSc3nnnn3C)CS[C@@H]21	inactive	inactive	–	inactive	inactive	inactive	inactive	inactive	inactive	inactive	inactive	inactive	inactive	–	inactive	–	–
Cc1c(N)c(=O)n(-c2ccccc2)n1C	inactive	inactive	inactive	inactive	–	inactive	inactive	inactive	inactive	–	inactive	inactive	inactive	inactive	inactive	inactive	inactive
O=S(=O)(O)c1cccc2ccccc12	inactive	inactive	inactive	inactive	–	inactive	inactive	inactive	inactive	inactive	inactive	inactive	inactive	inactive	inactive	inactive	inactive
NC(=O)NC1N=C([O][Al])NC1=O (stereo not drawn)	inactive	inactive	inactive	inactive	–	inactive	inactive	–	inactive	inactive	–	–	inactive	inactive	inactive	inactive	inactive
CC(C)(C)C(=O)Oc1ccc(S(=O)(=O)Nc2ccccc2C(=O)NCC(=O)O)cc1	inactive	inactive	inactive	inactive	–	inactive	–	inactive	inactive	inactive	inactive	–	inactive	–	–	inactive	–
